# Values without a mark were called inactive. Results filed as inconclusive are left out. A call without a number means that no potency is given here. Active and inactive are the calls of the source. The call rests on the fitted dose curve; in most records, active means well fitted curve in the direction sought with a large enough effect in the repeat runs; inconclusive means weak or mixed curves; inactive means no such curve, though single readings can be large; an effect the other way counts as inactive or inconclusive.
# How the values were obtained:
# [1] = qHTS RealTime-Glo MT Cell Viability Assay in HEK293 cells - 16 hour (AID 1224872); conditions: RealTime-Glo luminescence; series mostly up to 76.8 µM; further: top concentration of the series differs between compounds; nearly all actives have a fitted effect of over 50% in size
# In short: (§1)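 Quantitative high-throughput screen of the Tox21 10K library in HEK293: cells and RealTime-Glo reagents plated together, compound added at 5 h, luminescence monitored through 40 h at 37 C.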
# [2] = qHTS RealTime-Glo MT Cell Viability Assay in HepG2 cells - 8 hour (AID 1224873); conditions: RealTime-Glo luminescence; series mostly up to 76.8 µM; further: nearly all actives have a fitted effect of over 55% in size
# In short: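 HepG2 cells (600/well) mixed with RealTime-Glo MT reagent, settled 5 h at 37 C/5% CO2 before compound addition. Nonlytic NanoLuc luminescence from viable-cell prosubstrate reduction read repeatedly during 40 h treatment at 37 C.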
# [3] = qHTS RealTime-Glo MT Cell Viability Assay in HEK293 cells - 40 hour (AID 1224874); conditions: RealTime-Glo luminescence; max response: active compounds read low; further: nearly all actives have a fitted effect of over 50% in size
# In short: (§2)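 Tox21 screen in HEK293 using RealTime-Glo MT chemistry, with cells and reagent co-dispensed. Luminescence proportional to viable cell number was captured at intervals during 40 h compound exposure at 37 C.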
# [4] = A CellTox Green Cytotoxicity Assay to monitor cytotoxicity in HEK293 cells - 24 hour (AID 1224875); conditions: CellTox Green fluorescence; series mostly up to 76.8 µM; further: nearly all actives have a fitted effect of over 45% in size
# In short: (§3)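 Seeding of HEK293 cells together with cytotoxicity dye preceded a 5 h incubation at 37 C/5% CO2. Test compounds in DMSO were then added and fluorescence monitored across 40 h.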
# [5] = A CellTox Green Cytotoxicity Assay to monitor cytotoxicity in HepG2 cells - 16 hour (AID 1224876); conditions: CellTox Green fluorescence; series mostly up to 76.8 µM; further: nearly all actives have a fitted effect of over 45% in size
# In short: (§4)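 Nonlytic assay: viable cells exclude the dye, so fluorescence scales with cell death. HepG2 at 600 cells/well, compounds added after 5 h, signal read across 40 h.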
# [6] = qHTS RealTime-Glo MT Cell Viability Assay in HepG2 cells - 32 hour (AID 1224877); conditions: RealTime-Glo luminescence; series mostly up to 76.8 µM; further: nearly all actives have a fitted effect of over 55% in size
# In short: (§5)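 Compound treatment began 5 h after plating HepG2 cells (600/well) with NanoLuc luciferase and prosubstrate. Plates stayed at 37 C for 40 h; luminescence was captured at six time points, 0 h through 40 h.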
# [7] = A CellTox Green Cytotoxicity Assay to monitor cytotoxicity in HepG2 cells - 24 hour (AID 1224878); conditions: CellTox Green fluorescence; series mostly up to 76.8 µM; further: nearly all actives have a fitted effect of over 45% in size
# In short: as §4
# [8] = A CellTox Green Cytotoxicity Assay to monitor cytotoxicity in HepG2 cells - 40 hour (AID 1224879); conditions: CellTox Green fluorescence; series mostly up to 76.8 µM; further: nearly all actives have a fitted effect of over 40% in size
# In short: as §4
# [9] = qHTS RealTime-Glo MT Cell Viability Assay in HEK293 cells - 0 hour (AID 1224880); conditions: RealTime-Glo luminescence; series mostly up to 76.8 µM; further: top concentration of the series differs between compounds; nearly all actives have a fitted effect of over 45% in size
# In short: as §2
# [10] = A CellTox Green Cytotoxicity Assay to monitor cytotoxicity in HEK293 cells - 32 hour (AID 1224881); conditions: CellTox Green fluorescence; series mostly up to 76.8 µM; further: nearly all actives have a fitted effect of over 40% in size; further: potency means the concentration at half of the fitted maximal effect
# In short: as §3
# [11] = A CellTox Green Cytotoxicity Assay to monitor cytotoxicity in HepG2 cells - 0 hour (AID 1224882); conditions: CellTox Green fluorescence; series mostly up to 76.8 µM; further: nearly all actives have a fitted effect of over 35% in size
# In short: as §4
# [12] = A CellTox Green Cytotoxicity Assay to monitor cytotoxicity in HepG2 cells - 32 hour (AID 1224883); conditions: CellTox Green fluorescence; series mostly up to 76.8 µM; further: nearly all actives have a fitted effect of over 50% in size
# In short: as §4
# [13] = A CellTox Green Cytotoxicity Assay to monitor cytotoxicity in HEK293 cells - 8 hour (AID 1224884); conditions: CellTox Green fluorescence; series mostly up to 76.8 µM; further: nearly all actives have a fitted effect of over 35% in size
# In short: as §3
# [14] = qHTS RealTime-Glo MT Cell Viability Assay in HepG2 cells - 16 hour (AID 1224885); conditions: RealTime-Glo luminescence; series mostly up to 76.8 µM; further: nearly all actives have a fitted effect of over 50% in size
# In short: as §5
# [15] = qHTS RealTime-Glo MT Cell Viability Assay in HEK293 cells - 24 hour (AID 1224886); conditions: RealTime-Glo luminescence; series mostly up to 76.8 µM
# In short: as §1
# [16] = qHTS RealTime-Glo MT Cell Viability Assay in HEK293 cells - 8 hour (AID 1224887); conditions: RealTime-Glo luminescence; series mostly up to 76.8 µM
# In short: as §2
# [17] = A CellTox Green Cytotoxicity Assay to monitor cytotoxicity in HEK293 cells - 16 hour (AID 1224888); conditions: CellTox Green fluorescence; series mostly up to 76.8 µM; further: nearly all actives have a fitted effect of over 35% in size
# In short: as §3
# [18] = A CellTox Green Cytotoxicity Assay to monitor cytotoxicity in HepG2 cells - 8 hour (AID 1224890); conditions: CellTox Green fluorescence; series mostly up to 76.8 µM; further: nearly all actives have a fitted effect of over 45% in size
# In short: as §4
# [19] = A CellTox Green Cytotoxicity Assay to monitor cytotoxicity in HEK293 cells - 40 hour (AID 1224871); conditions: CellTox Green fluorescence; series mostly up to 76.8 µM; further: nearly all actives have a fitted effect of over 45% in size
# In short: as §3
# [20] = qHTS RealTime-Glo MT Cell Viability Assay in HepG2 cells - 0 hour (AID 1224889); conditions: RealTime-Glo luminescence; series mostly up to 76.8 µM; further: nearly all actives have a fitted effect of over 50% in size
# In short: as §5
smiles,measurement,setting,value
CC1=CC[C@@H]2C[C@H]1C2(C)C,"activity change, negative = cytotoxicity",[1],8.54% [at 15.8 µM]
same,"viability change, negative = cytotoxic",[2],0.867% [at 15.8 µM]
same,max response,[3],1.39%
same,activity change,[4],"2.23% [at 15.8 µM, active compounds read high]"
same,cytotoxicity increase,[5],-4.53% [at 15.8 µM]
same,"activity change, negative = cytotoxic",[6],2.7% [at 15.8 µM]
same,cytotoxicity,[7],-4.03% [at 15.8 µM]
same,cytotoxicity increase,[8],-3.58% [at 15.8 µM]
same,"activity change, negative = cytotoxicity",[9],-16.1% [at 15.8 µM]
same,cytotoxicity increase,[10],1.12% [at 15.8 µM]
same,cytotoxicity,[11],-3.74% [at 15.8 µM]
same,cytotoxicity increase,[12],-9% [at 15.8 µM]
same,cytotoxicity increase,[13],0.245% [at 15.8 µM]
same,"activity change, negative = cytotoxic",[14],1.14% [at 15.8 µM]
same,"activity change, negative = cytotoxicity",[15],1.87% [at 15.8 µM]
same,"activity change, negative = cytotoxicity",[16],-0.368% [at 15.8 µM]
same,activity change,[17],"1.29% [at 15.8 µM, active compounds read high]"
same,cytotoxicity increase,[18],-9.84% [at 15.8 µM]
Cc1ccc2c(c1[N+](=O)[O-])C(=O)c1ccccc1C2=O,Potency,[19],inactive
same,Potency,[2],inactive
same,Potency,[4],inactive
same,Potency,[5],inactive
same,Potency,[6],inactive
same,Potency,[7],inactive
same,Potency,[8],inactive
same,Potency,[10],inactive
same,Potency,[11],inactive
same,Potency,[12],inactive
same,Potency,[13],inactive
same,Potency,[14],inactive
same,Potency,[16],inactive
same,Potency,[17],inactive
same,Potency,[20],inactive
same,Potency,[18],inactive
CC(=O)OC(C)C[N+](C)(C)C (stereo not given),Potency,[19],inactive
same,Potency,[2],inactive
same,max response,[3],-1.13%
same,Potency,[4],inactive
same,Potency,[5],inactive
same,Potency,[6],inactive
same,Potency,[7],inactive
same,Potency,[9],inactive
same,Potency,[10],inactive
same,Potency,[11],inactive
same,Potency,[12],inactive
same,Potency,[13],inactive
same,Potency,[14],inactive
same,Potency,[15],inactive
same,Potency,[16],inactive
same,Potency,[17],inactive
same,Potency,[20],inactive
same,Potency,[18],inactive
CCCc1nc2c(C)cc(-c3nc4ccccc4n3C)cc2n1Cc1ccc(-c2ccccc2C(=O)O)cc1,Potency,[19],inactive
same,Potency,[4],inactive
same,Potency,[5],inactive
same,Potency,[6],inactive
same,Potency,[7],inactive
same,Potency,[8],inactive
same,Potency,[9],inactive
same,Potency,[10],inactive
same,Potency,[11],inactive
same,Potency,[12],inactive
same,Potency,[13],inactive
same,Potency,[14],inactive
same,Potency,[17],inactive
same,Potency,[18],inactive
O=C(O)CN1C(=O)c2cccc3cccc(c23)C1=O,Potency,[1],inactive
same,Potency,[2],inactive
same,max response,[3],9%
same,Potency,[4],inactive
same,Potency,[5],inactive
same,Potency,[6],inactive
same,Potency,[7],inactive
same,Potency,[8],inactive
same,Potency,[9],inactive
same,Potency,[10],inactive
same,Potency,[11],inactive
same,Potency,[12],inactive
same,Potency,[13],inactive
same,Potency,[14],inactive
same,Potency,[15],inactive
same,Potency,[16],inactive
same,Potency,[17],inactive
same,Potency,[20],inactive
CC(C)(C)C1(CCc2ccc(Cl)cc2)CO1 (stereo not given),Potency,[19],inactive
same,Potency,[2],inactive
same,Potency,[5],inactive
same,Potency,[6],inactive
same,Potency,[9],inactive
same,Potency,[10],21.9 µM (active)
same,Potency,[11],inactive
same,Potency,[13],inactive
same,Potency,[14],inactive
same,Potency,[15],inactive
same,Potency,[16],inactive
same,Potency,[17],inactive
same,Potency,[20],inactive
COC(CC(C)CCCC(C)(C)O)OC (stereo not given),Potency,[1],inactive
same,Potency,[2],inactive
same,max response,[3],1.35%
same,Potency,[4],inactive
same,Potency,[5],inactive
same,Potency,[6],inactive
same,Potency,[7],inactive
same,Potency,[8],inactive
same,Potency,[9],inactive
same,Potency,[10],inactive
same,Potency,[11],inactive
same,Potency,[12],inactive
same,Potency,[13],inactive
same,Potency,[14],inactive
same,Potency,[15],inactive
same,Potency,[16],inactive
same,Potency,[17],inactive
same,Potency,[20],inactive
same,Potency,[18],inactive
CCN(Cc1cccc(S(=O)(=O)O)c1)c1ccc(C(=C2C=CC(=[N+](CC)Cc3cccc(S(=O)(=O)O)c3)C=C2)c2ccc(O)cc2S(=O)(=O)[O-])cc1,Potency,[1],inactive
same,Potency,[2],inactive
same,max response,[3],8.88%
same,Potency,[4],inactive
same,Potency,[5],inactive
same,Potency,[6],inactive
same,Potency,[7],inactive
same,Potency,[8],inactive
same,Potency,[9],inactive
same,Potency,[10],inactive
same,Potency,[11],inactive
same,Potency,[12],inactive
same,Potency,[13],inactive
same,Potency,[14],inactive
same,Potency,[15],inactive
same,Potency,[16],inactive
same,Potency,[17],inactive
same,Potency,[20],inactive
CCN(CC)CCOC(=O)C(c1ccccc1)c1ccccc1,Potency,[1],inactive
same,Potency,[2],inactive
same,max response,[3],0.0208%
same,Potency,[4],inactive
same,Potency,[5],inactive
same,Potency,[6],inactive
same,Potency,[7],inactive
same,Potency,[8],inactive
same,Potency,[9],inactive
same,Potency,[10],inactive
same,Potency,[11],inactive
same,Potency,[12],inactive
same,Potency,[13],inactive
same,Potency,[14],inactive
same,Potency,[15],inactive
same,Potency,[16],inactive
same,Potency,[17],inactive
same,Potency,[20],inactive
same,Potency,[18],inactive
C=CC(=O)O,Potency,[1],inactive
same,Potency,[2],inactive
same,max response,[3],-0.787%
same,Potency,[4],inactive
same,Potency,[5],inactive
same,Potency,[6],inactive
same,Potency,[7],inactive
same,Potency,[8],inactive
same,Potency,[9],inactive
same,Potency,[10],inactive
same,Potency,[11],inactive
same,Potency,[12],inactive
same,Potency,[13],inactive
same,Potency,[14],inactive
same,Potency,[15],inactive
same,Potency,[16],inactive
same,Potency,[20],inactive
same,Potency,[18],inactive
O=C(C(=O)c1ccco1)c1ccco1,Potency,[19],inactive
same,Potency,[2],inactive
same,Potency,[4],inactive
same,Potency,[5],inactive
same,Potency,[6],inactive
same,Potency,[7],inactive
same,Potency,[8],inactive
same,Potency,[9],inactive
same,Potency,[10],inactive
same,Potency,[11],inactive
same,Potency,[12],inactive
same,Potency,[13],inactive
same,Potency,[14],inactive
same,Potency,[17],inactive
same,Potency,[20],inactive
same,Potency,[18],inactive
Cc1ccc(Nc2c(F)cccc2Cl)c(CC(=O)O)c1,Potency,[19],inactive
same,Potency,[2],inactive
same,max response,[3],5.05%
same,Potency,[4],inactive
same,Potency,[5],inactive
same,Potency,[7],inactive
same,Potency,[8],inactive
same,Potency,[9],inactive
same,Potency,[10],inactive
same,Potency,[11],inactive
same,Potency,[12],inactive
same,Potency,[13],inactive
same,Potency,[14],inactive
same,Potency,[15],inactive
same,Potency,[16],inactive
same,Potency,[17],inactive
same,Potency,[18],inactive
Nc1nc2ccc(OC(F)(F)F)cc2s1,Potency,[19],inactive
same,Potency,[2],inactive
same,Potency,[4],inactive
same,Potency,[5],inactive
same,Potency,[6],inactive
same,Potency,[7],inactive
same,Potency,[9],inactive
same,Potency,[10],inactive
same,Potency,[11],inactive
same,Potency,[12],inactive
same,Potency,[13],inactive
same,Potency,[14],inactive
same,Potency,[16],inactive
same,Potency,[17],inactive
same,Potency,[20],inactive
same,Potency,[18],inactive
